Here are results for 34 compounds from PubChem BioAssay (NCI).

Compounds without any hit were thinned out: in the full panel of roughly 83,000, 20% have a hit.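 Activity criterion: percent growth below 10, measured after cells in 96-well plates were exposed to a single compound concentration for 48 hours.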 Values without a mark were called inactive. The source made the active and inactive calls.

This test has as its system MCF7 breast. In words: NCI-60 one-dose screen, 48 h (100 = growth as untreated, 0 = no growth, -100 = all killed). The following applies: 10 µM unless noted.
In the case of `Fc1c[c-]c(-c2ccccn2)c(F)c1.[CH3-].[Pt+2].c1ccc([PH+](c2ccccc2)c2ccccn2)cc1`, the growth was -16.3% (active).
With `CC(=O)O[C@@H]1CC[C@]2(C)[C@H]3CC[C@]4(C)C(=O)CC[C@H]4[C@@H]3C[C@@H]3SC(N)=N[C@@]32C1`, the growth is 32.6%.
In the case of `COc1cc2c(cc1OCc1ccccc1)C(CC(C)C)=[N+](C)CC2`, the growth was 73.4%.
For the compound `CC(C)=CCC[C@H](C(=O)O)[C@@H]1CC[C@]2(C)C3=C(CC[C@@]12C)[C@@]1(C)CC[C@H](O)C(C)(C)[C@@H]1CC3`, the growth is 88.9%.
For the compound `CC(C)=CCc1c(O)c(C(=O)CC(C)C)c(O)c2c(-c3ccccc3)cc(=O)oc12`, the growth was 28.3%.
For `Cc1ccc(C(Cc2ccccc2)NCCO)cc1` (centres undefined), the growth was 93.4%.
In the case of `O=C(O)CNC(=O)C(Cl)(Cl)Cl`, the growth was 91.1%.
Consider `COC(=O)[C@@H](C)C[C@H](Cc1ccccc1)NC(=O)c1csc([C@@H](C[C@H](C(C)C)N(C)C(=O)[C@@H](NC(=O)[C@H]2CCCCN2C)c2ccc(F)cc2)OC(C)=O)n1`, for which the growth was 22.3%.
As for `C[C@]12CC[C@H]3[C@@H](C[C@@H]4SC(Nc5ccccc5)=N[C@@]45CC(O)CC[C@]35C)[C@@H]1CCC2O` (some centres undefined), the growth is 29.2%.
In the case of `COc1ccc(/C=C\c2cc(OC)c(OC)c(OC)c2)cc1NC(=O)/C=C/c1cc(OC)c(OC)c(OC)c1` it was 25.2%; in that of `O=C(N/N=C/c1ccc(N(CCCl)CCCl)cc1)c1cccc2ccccc12`, 35.4%.
In the case of `CC(=O)O[C@H](C[C@H](C(C)C)N(C)C(=O)[C@@H](NC(=O)[C@H]1CCCCN1C)C(C)C)c1nc(C(=O)N[C@@H](Cc2ccccc2)C[C@H](C)C(=O)O)c(CCOCc2ccccc2)s1`, the growth is 25.9%.
In the case of `COc1cc2c(cc1OCCCCn1c(-c3cccs3)nc3ccccc31)N=C[C@@H]1CCCN1C2=O` it was -15.2% (active).
As to `C1CCC2(CC1)OOCNCOO2`, the growth was 45.7%.
`COC1=CC(=O)O[C@@H](/C=C/c2ccc3c(c2)OCO3)C1`: the growth is 99.7%.
As for `O=C(CC1(O)C(=O)Nc2ccc(Cl)cc21)c1ccc(C(=O)NCC2CCC3(CC2)OOC2(CCCCC2)OO3)cc1` (centres undefined), the figure is 37.4%; as for `C/C(=C\c1ccn(-c2ccc(N)cc2C(F)(F)F)n1)[C@@H]1C[C@@H]2O[C@]2(C)CCC[C@H](C)[C@H](O)[C@@H](C)C(=O)C(C)(C)[C@@H](O)CC(=O)O1`, 16.4%.
In the case of `O=NNc1ccccn1` it was 71.4%; in that of `N#CC1(c2ccccc2)CCN(Cc2ccccc2)CC1`, 110%.
Take `CN(C)CCCOc1ccc2c(c1)c(C(=O)C(=O)NCCO)cn2Cc1ccccc1`: the growth is 91.5%.
In the case of `CC12CCC=CC1CCC1C2CCC2(C)C(c3ccc(=O)oc3)CCC12O` (centres undefined) it was -30.6% (active); in that of `CCCCOc1ccc(C(N)Cc2ccccc2)cc1` (centres undefined), 81.7%.
Consider `CCC1CN1CCCCN1CC1CC` (centres undefined), for which the growth is 99.8%.
`CC1(C)C(C(=O)c2cn(CCCCF)c3ccccc23)C1(C)C`: the growth is 89%.
Take `Cc1cc(N(CCCl)CCCl)ccc1C=Nc1cccnc1`: the growth is 36.5%.
As for `COC(=O)[C@H](Cc1ccccc1)NC(=O)c1csc([C@@H](C[C@H](C(C)C)N(C)C(=O)[C@@H](NC(=O)[C@H]2CCCCN2C)C2CC2)OC(C)=O)n1`, the figure is 19.5%.
As for `[Cl][Hg][c]1cc(Br)cc(Br)c1`, the figure is 15.1%.
As for `COc1ccc2c(c1)c(-c1nc(-c3c[nH]c4ncccc34)cs1)cn2CCCCN1CCCCC1`, the growth was -74.9% (active).
As for `C=COC(=O)CCN1CC1`, the figure is 101%; as for `COC(=O)[C@@H](C)C[C@H](Cc1ccccc1)NC(=O)c1csc([C@@H](C[C@H](C(C)C)N(C)C(=O)[C@@H](NC(=O)[C@H]2CCCCN2C)C2CCCCC2)OC(C)=O)n1`, 18.3%.
As for `CCOC(=O)[C@@H](C)C[C@H](Cc1ccccc1)NC(=O)c1csc([C@@H](C[C@H](C(C)C)N(C)C(=O)CNC(=O)[C@H]2CCCCN2C)OC(C)=O)n1`, the figure is 17.9%.
For `CC1=C(CNO)C2=C(C)C3(CC3)[C@@](C)(O)C(=O)C2=C1`, the growth was 10.6%.
As for `C[C@]12CCc3sc(-c4ccccc4O)nc3C1=CC[C@@H]1[C@@H]2CC[C@]2(C)C(=O)CC[C@@H]12`, the growth is 93.3%.
In the case of `COC(=O)[C@@H](C)C[C@H](Cc1ccc2ccccc2c1)NC(=O)c1csc([C@@H](C[C@H](C(C)C)N(C)C(=O)[C@@H](NC(=O)[C@H]2CCCCN2C)C(C)C)OC(C)=O)n1` it was 17%.
